Screening results from PubChem BioAssay.
The list is not random: actives were taken first. Their share in the collection is about 19%.
IL-1B inflam inh – qHTS for Inhibitors of Inflammasome Signaling: IL-1-beta AlphaLISA Primary Screen; THP-1 LPS/ATP IL-1B secretion, AlphaLISA, 16 h; stronger effect = lower value; activity change, % at 57.5 µM; 360,000 tested, 4.7% active; in the data active = activity change below about -50%; inconclusive = mostly about -30% to -49%; also: % is scaled to controls: 0 for no effect and ±100 for the full control effect
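Secreted IL-1B measured by AlphaLISA bead assay after 16 h compound exposure of THP-1 cells; compounds (final up to 57.5 uM) added 1 h before LPS (250 ng/mL) and ATP (1.25 mM) stimulation; lower signal means less secretion.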
TDP1 cell noCPT – qHTS for Inhibitors of human tyrosyl-DNA phosphodiesterase 1 (TDP1): qHTS in cells in absence of CPT; 420,000 tested, 15% active; Potency, µM (top dose mostly 46.2 µM), inactives show at the top dose activity change, negative = growth inhibition, actives largely listed as inhibitors; DT40 Tdp1-/- hTDP1 cells, no CPT, ATP luminescence, 48 h; also: potency is read from the fitted curve at half-maximal effect; % is scaled to controls: 0 for no effect and ±100 for the full control effect; nearly all actives have a fitted effect of over 55% in size
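Readout: luminescence from CellTiter-Glo after 30 min in the dark at RT. Cells: DT40 Tdp1-/- with stable hTDP1, 400/well. Exposure: compounds alone, ≥48 hr, 37 °C.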
TGFb SMAD3 inh – qHTS for Inhibitors of TGF-b | HepG2 CAGA-GFP TGF-b/SMAD3 reporter, GFP fluorescence, 18 h; TGF-beta stimulated, 500 pg/mL final | AID 588855, 2011 | 410,000 tested, 1.2% active | Potency, µM (series often up to 46.1 µM), for inactives: at the highest dose activity, negative = inhibition, usual class: inhibitors; also: potency is read from the fitted curve at half-maximal effect; % is scaled to controls: 0 for no effect and ±100 for the full control effect; nearly all actives have a fitted effect of over 65% in size
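Per well, imaged GFP fluorescence of HEPG2 CAGA-GFP cells gives the signal; cells get compound, then TGF-beta (500 pg/mL final), 18 h at 37 degrees C; %Activity versus -TGF-beta and +DMSO controls.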
HepG2 tox-1 – qHTS for Inhibitors of TGF-b: Cytotox Counterscreen. 410,000 tested, 0.76% active. HepG2 CAGA-GFP viability, ATP luminescence, 18 h. Potency, µM (series often up to 46.1 µM), without a hit: at the highest dose activity change, negative = cytotoxicity, hits mostly cytotoxic; also: potency is read from the fitted curve at half-maximal effect
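HepG2 CAGA-GFP cells (1000/well, DMEM with 1% FBS) received compound, then TGF-beta at 500 pg/mL final, and were incubated 18 hours at 37 degrees C. Viability was read by CellTiter-Glo luminescence. Media-only wells were set as complete cell-killing and DMSO as no toxicity.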
TDP1 cell CPT – qHTS for Inhibitors of human tyrosyl-DNA phosphodiesterase 1 (TDP1): qHTS in cells in presence of CPT. chicken DT40 Tdp1-/-;hTDP1 cells + 20 nM CPT, ATP luminescence, 48 h. 420,000 tested, 12% active. AID 686979, 2013. Potency, µM (top dose mostly 46.2 µM), for inactives: at the top dose activity change, negative = growth inhibition, usual class: inhibitors; also: potency is read from the fitted curve at half-maximal effect; % is scaled to controls: 0 for no effect and ±100 for the full control effect; nearly all actives have a fitted effect of over 55% in size
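Cell growth measured by CellTiter-Glo luminescence after a minimum 48 h, 37 C compound exposure with 20 nM CPT in Tdp1-knockout DT40 cells stably expressing hTDP1, seeded 400/well; qHTS titration format.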
S-ASM inh – Inhibitors of Secretory Acid Sphingomyelinase (S-ASM): qHTS; placental ASM, HMU-PC fluorogenic substrate, 60 min; 340,000 tested, 0.006% active; Sphingomyelin phosphodiesterase (Homo sapiens), P17405; Potency, µM (top dose mostly 57.5 µM), inactives show at the highest dose activity change, negative = inhibition, actives largely listed as inhibitors; also: potency is read from the fitted curve at half-maximal effect
Target sequence (P17405 47-631 limits assumed): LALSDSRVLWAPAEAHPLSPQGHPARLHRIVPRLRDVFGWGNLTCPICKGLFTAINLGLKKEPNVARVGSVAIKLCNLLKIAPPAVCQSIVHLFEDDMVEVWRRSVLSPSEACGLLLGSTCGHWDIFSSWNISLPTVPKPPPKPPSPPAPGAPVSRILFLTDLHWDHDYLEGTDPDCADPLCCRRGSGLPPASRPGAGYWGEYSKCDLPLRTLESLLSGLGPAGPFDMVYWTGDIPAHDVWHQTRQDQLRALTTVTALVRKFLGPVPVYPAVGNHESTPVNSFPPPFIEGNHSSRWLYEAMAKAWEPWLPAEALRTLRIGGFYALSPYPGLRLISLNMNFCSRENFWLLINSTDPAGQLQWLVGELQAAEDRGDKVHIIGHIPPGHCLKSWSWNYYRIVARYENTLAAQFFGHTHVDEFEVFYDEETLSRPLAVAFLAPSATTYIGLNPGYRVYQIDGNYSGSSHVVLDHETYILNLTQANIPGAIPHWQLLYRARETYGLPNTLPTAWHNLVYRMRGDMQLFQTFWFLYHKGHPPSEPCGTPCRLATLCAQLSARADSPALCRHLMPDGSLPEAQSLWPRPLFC
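Fluorescence read-out (Ex 386 nm, Em 447 nm) after stopping the reaction at pH 10. Enzyme: ASM from human placenta; substrate HMU-PC0, 9 uM final; 60 min, 37 °C. Compound preincubation 10 min, ambient temperature.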
TGFb CAGA inh – qHTS for Inhibitors of TGF-b: Confirmation of Cherry Picks; shares compounds with TGFb SMAD3 inh; HepG2 CAGA-GFP TGF-b reporter, GFP fluorescence, 18 h; cells stimulated with TGF-beta, 500 pg/mL; Potency, µM (series often up to 46.1 µM), inactives show top-dose activity, negative = inhibition, most hits filed as inhibitors; 1,600 tested, 63% active; also: potency is read from the fitted curve at half-maximal effect; % is scaled to controls: 0 for no effect and ±100 for the full control effect; nearly all actives have a fitted effect of over 65% in size
HepG2 tox-2 – qHTS for Inhibitors of TGF-b: Cytotox Counterscreen for Cherry Picks. shares compounds with TGFb SMAD3 inh. HepG2 CAGA-GFP viability, ATP luminescence, 18 h; cells stimulated with TGF-beta, 500 pg/mL. Potency, µM (doses to about 46.1 µM), inactives show top-dose activity, negative = cytotoxicity, hits mostly inhibitors. 1,600 tested, 27% active. AID 720535, 2013; also: potency is read from the fitted curve at half-maximal effect; % is scaled to controls: 0 for no effect and ±100 for the full control effect; nearly all actives have a fitted effect of over 70% in size
TGFb CCL64 inh – qHTS for Inhibitors of TGF-b: CCL64 Cells Orthogonal Assay for Cherry Picks | AID 720536, 2013 | Potency, µM (doses to about 46.1 µM), without a hit: at the highest dose activity, negative = inhibition, hits mostly inhibitors | shares compounds with TGFb SMAD3 inh | 1,600 tested, 41% active | CCL64 CAGA-GFP reporter, TGF-b stimulated, GFP fluorescence, 18 h; also: potency is read from the fitted curve at half-maximal effect; nearly all actives have a fitted effect of over 65% in size
TGFb COP inh – qHTS for Inhibitors of TGF-b: Hit Validation in HepG2 Cells using COP promoter. AID 720537, 2013. HepG2 COP-GFP TGF-b reporter, GFP fluorescence, 18 h; cells stimulated by added recombinant TGF-beta. 1,600 tested, 3% active. Potency, µM (top dose mostly 46.1 µM), inactives show at the top dose activity, negative = inhibition, actives largely listed as inhibitors. shares compounds with TGFb SMAD3 inh; also: potency is read from the fitted curve at half-maximal effect; nearly all actives have a fitted effect of over 70% in size
Starred values were filed as active, the others as inactive; i = inactive; ? = inconclusive; . = no result shown. Unless noted, calls follow the shape of the dose curve; as a rule, active = well fitted curve in the direction sought with a large enough effect; inconclusive = small, poorly fitted or top-dose-only effect, or another doubt; inactive = no such curve, though single readings can be large; an effect the other way counts as inactive or inconclusive.

SMILES	IL-1B inflam inh	TDP1 cell noCPT	TGFb SMAD3 inh	HepG2 tox-1	TDP1 cell CPT	S-ASM inh	TGFb CAGA inh	HepG2 tox-2	TGFb CCL64 inh	TGFb COP inh
O=C(O)c1ccccc1NC(c1ccccc1)c1ccc2cccnc2c1O (stereo not drawn)	27.0	?	8.91µM*	-19.6%	14.6µM*	-3.6%	6.51µM*	?	14.6µM*	-23.6%
O=C(NCCCN1CCN(c2ccccc2)CC1)c1sc2ncccc2c1-n1cccc1	.	?	-22.3%	-16.9%	?	.	.	.	.	.
COc1cccc(OC)c1NC(=O)C1CCCN1C(=O)Nc1cccc(Cl)c1 (stereo not drawn)	33.3	-4.0%	-8.0%	-4.2%	-3.0%	-5.3%	.	.	.	.
CCCCn1c(NC(=O)c2ccco2)c(S(=O)(=O)c2ccc(C)cc2)c2nc3ccccc3nc21	0.0	?	?	-6.3%	?	i	3.4%	-19.9%	16.4µM*	31.8%
CC(C)CC1(C2CCCC2)NC(=O)NC1=O (stereo not drawn)	7.7	0.6%	2.2%	-8.1%	4.5%	3.2%	.	.	.	.
COc1ccccc1NS(=O)(=O)c1cccc(C(=O)NCC(c2ccccc2OC)N2CCCC2)c1 (stereo not drawn)	-5.0	?	-6.3%	-37.4%	?	3.7%	.	.	.	.
COc1ccc(C(=O)Nc2ccc3oc(Cc4ccc(Cl)cc4)nc3c2)cc1OC	6.9	?	15.8µM*	-22.6%	?	-10.1%	?	-17.7%	13.2%	0.3%
Cc1cc(C)cc(NC(=O)Cn2c(=O)oc3cc(S(=O)(=O)N4CCC(C)CC4)ccc32)c1	1.3	14.6µM*	7.94µM*	7.94µM*	6.51µM*	2.5%	?	-22.1%	?	7.9%
COC(=O)[C@@]1(Sc2ccc(C)cc2)CC(=O)N(C(=O)C2CC2)[C@@H]1c1ccccc1	3.3	?	.	.	-24.4%	.	.	.	.	.
CC(C)CCNC(=O)C(c1ccco1)N(Cc1cccs1)C(=O)Cn1nnc2ccccc21 (stereo not drawn)	-26.8	?	7.08µM*	17.6%	25.9µM*	-2.3%	?	8.9%	?	1.3%
COc1ccc(-c2cn(-c3ccc(C)cc3)c(=O)n2CC(=O)Nc2cccc(F)c2)cc1	-28.9	-13.8%	-3.0%	-21.6%	-5.0%	-5.8%	.	.	.	.
CC(=O)c1ccc(OCC(=O)NC(=O)NC2CCCC2)cc1	25.0	?	-3.2%	-25.1%	?	.	.	.	.	.
O=C(NCCCCCCNC(=O)c1ccccc1O)c1ccccc1O	-25.4	20.6µM*	8.91µM*	-35.2%	?	-6.0%	?	?	?	10.6%
CCOC(=O)CCc1ccc(NC(=O)/C=C/c2ccc([N+](=O)[O-])o2)cc1	-80.5*	3.26µM*	4.47µM*	10µM*	1.84µM*	-5.9%	9.2µM*	13µM*	?	-30.9%
Oc1c(Cl)cc(CN2CCOCC2)c2cccnc12	95.0	1.03µM*	2.51µM*	-49.1%	0.651µM*	3.6%	?	?	?	5.5%
CN(C)CC(C(=O)c1ccccc1)c1ccccc1 (stereo not drawn)	-101.3*	1.46µM*	3.98µM*	8.91µM*	1.16µM*	0.5%	5.17µM*	10.3µM*	3.26µM*	?
CCOc1ccc(CCN2C(=S)N([C@@H](CC(C)C)CN3CCC[C@@H]3CN3C(=S)NC[C@@H]3CC(C)C)C[C@@H]2Cc2ccc(O)cc2)cc1	.	11.6µM*	6.31µM*	-43.6%	9.2µM*	.	?	?	18.4µM*	68.1%
CC(C(=O)N1CCc2ccccc21)N1CCN(c2cccc(C(F)(F)F)c2)CC1 (stereo not drawn)	?	?	7.08µM*	-39.4%	-12.5%	-2.4%	?	3.3%	?	-9.4%
CC(=O)c1ccc(NC(=O)COC(=O)c2c3c(nc4ccccc24)/C(=C\c2cccs2)CCC3)cc1	-51.4*	16.4µM*	1.78µM*	-36.7%	13µM*	197.1%	6.51µM*	?	1.46µM*	27.0%
CCn1c(/C=C/c2ccccc2C)nc2ccccc2c1=O	-9.2	?	-20.5%	-26.2%	?	-7.4%	.	.	.	.
CCCS(=O)(=O)Nc1ccc(Nc2c3ccccc3nc3ccccc23)c(OC)c1	-93.8*	0.164µM*	10µM*	-84.2%	0.164µM*	187.4%	?	14.6µM*	13µM*	5.3%
CCc1nc2ccc(C(=O)NCc3cccs3)cn2c1N(CC)Cc1cccc(Br)c1	-54.2*	11.6µM*	11.2µM*	-27.1%	20.6µM*	.	18.4µM*	?	?	53.5%
Cc1nnc2sc(-c3ccncc3)nn12	0.0	0.4%	6.7%	-25.9%	9.4%	2.2%	.	.	.	.
CC(=O)c1cccc(NS(=O)(=O)N2CCOCC2)c1	11.4	6.8%	-0.1%	7.4%	-2.2%	2.1%	.	.	.	.
